Assay outcomes (PubChem BioAssay)
Compounds with a hit are over-represented: about 17% of the library has one in this group of screens.
TDP1 block: blocks human tyrosyl-DNA phosphodiesterase 1. Q9NUW8. recombinant TDP1, AlphaScreen DNA substrate cleavage. Potency, µM (titrated, usually from 130 µM), inactives show at the top dose activity change, negative = inhibition, hits mostly inhibitors. 350,000 compounds, 0.28% hits; also: % is scaled to controls: 0 for no effect and ±100 for the full control effect; nearly all actives have a fitted effect of over 40% in size
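E. coli-derived human Tdp1, 1 nM final. Cpd preinc 15 min RT; substrate 15 nM final, 5 min RT; AS bead mix 10 ug/ml final, 10 min RT. Signal loss = tyrosine-FITC cleavage. No-enzyme wells = max signal.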
DT40 TDP1 CPT: DT40-hTDP1 cell growth loss with CPT; 420,000 compounds, 12% hits; Potency, µM (doses to about 46.2 µM), for the others: at the highest dose activity change, negative = growth inhibition, usual class: inhibitors; AID 686979; chicken DT40 Tdp1-/-;hTDP1 cells + 20 nM CPT, ATP luminescence, 48 h; also: % is scaled to controls: 0 for no effect and ±100 for the full control effect; nearly all actives have a fitted effect of over 55% in size
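Chicken DT40 Tdp1-/- cells stably complemented with human TDP1 were seeded at 400 cells/well in medium containing 20 nM camptothecin, exposed to pin-transferred compounds, and grown at 37 °C for at least 48 hr. Viability was read as ATP luminescence.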
ClpP mod: qHTS Assay for Activators of ClpP. Potency, µM (series often up to 57.5 µM), inactives show top-dose activity change, negative = active. purified B. subtilis ClpP, FRET peptide cleavage, 20 min. AID 651965, 2013. 340,000 compounds, 1.9% hits; active = well fitted falling curve with a large enough effect; inconclusive = small, poorly fitted or top-dose-only effect; inactive = no such curve, though single readings can be large or run the other way; also: the source files actives as falling curves though it sought activators and does not explain the sign; nearly all actives have a fitted effect of over 65% in size
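Purified B. subtilis ClpP, 10 microg/mL final in Tris/HCl pH8 with KCl, BSA, glycerol and Tween-20, cleaved an Abz/nitrotyrosine-quenched decapeptide. Fluorescence (ex 320, em 430) was read at 0 and 20 min at room temperature. Delta was normalized to 5.8 microM ADEP and DMSO/no-enzyme controls.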
DT40 TDP1 no CPT: qHTS for Inhibitors of human tyrosyl-DNA phosphodiesterase 1 (TDP1): qHTS in cells in absence of CPT; DT40 Tdp1-/- hTDP1 cells, no CPT, ATP luminescence, 48 h; Potency, µM (highest dose often 46.2 µM), without a hit: top-dose activity change, negative = growth inhibition, usual class: inhibitors; 420,000 compounds, 15% hits; also: % is scaled to controls: 0 for no effect and ±100 for the full control effect; nearly all actives have a fitted effect of over 55% in size
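Seeded 400 DT40-hTDP1 cells/well (vehicle DMSO, no 20 nM CPT); pinned compounds; ≥48 hr at 37 °C; CellTiter-Glo luminescence as viability measure.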
Starred values were filed as active, the others as inactive; u = inconclusive; x = not tested or not shown; [ ] = dose if it differs, or a comment. Unless noted, calls follow the shape of the dose curve; as a rule, active = well fitted curve in the direction sought with a large enough effect; inconclusive = small, poorly fitted or top-dose-only effect, or another doubt; inactive = no such curve, though single readings can be large; an effect the other way counts as inactive or inconclusive. Potency is read from the fitted curve at half-maximal effect.

SMILES | TDP1 block | DT40 TDP1 CPT | ClpP mod | DT40 TDP1 no CPT
COC(=O)C1CCN(Cc2ccc3c(c2)CN(C(=O)C2Cc4ccccc4O2)CCO3)CC1 (stereo not given) | x | 17%[9.04 µM] | x | -14%
Cn1c(=O)cc(SCC(=O)NCc2ccc(F)cc2)c2ccc(Cl)cc21 | -5% | 2.6µM* | -6% | 3.3µM*
COc1ccc(CCNC(=O)c2c(C)oc3ncn(C)c(=O)c23)c(OC)c1 | -2% | -1% | 0% | -6%
COc1ccc(N2CCN(c3ncnc4scc(-c5ccc(C)cc5)c34)CC2)cc1 | 4% | u | x | u
Nc1ncnc2c1ncn2[C@@H]1O[C@H](C(=O)N2CCN(c3ccc(Cl)cn3)CC2)[C@@H](O)[C@H]1O | x | -26% | 4% | 21µM*
COc1ccc(/C=N/NC(N)=S)cc1OC(=O)c1cccc2ccccc12 | 8% | 15µM* | -3% | 18µM*
CC(=O)NC(=S)c1c(N)n(Cc2ccccc2)c(=O)n(C)c1=O | 1% | x | x | x
CCOc1cccc2sc(=NC(=O)CCS(=O)(=O)c3ccccc3)n(CC)c12 | 1% | u | -4% | 12µM*
CCCn1c(SCC(=O)c2c(C)[nH]c(C)c2C(=O)OCC)nc2ccccc21 | 4% | 16µM* | -3% | u
CC1(c2cccc(Br)c2)NC(=O)NC1=O (stereo not given) | 0% | -9% | x | u
CC1CCCCN1CCNC(=O)c1cc2c(-c3ccccc3F)nn(C)c2s1 (stereo not given) | 1% | u | 5% | u
COCCCNC(=O)CN(c1cc(OC)ccc1OC)S(=O)(=O)c1ccccc1 | 7% | 0% | 0% | -9%
Cc1ccc(CN(Cc2ccco2)C(=O)c2ccccc2Br)o1 | 5% | 12µM* | 8% | 15µM*
Cn1cc(/C=N/NC(N)=S)c2ccccc21 | x | 13µM* | x | 3.3µM*
CCOC(=O)C1=CN(C)C=C(C(=O)OCC)C1c1ccsc1 | x | -25% | 8.9µM* | -13%
CCOc1ccc(CNC(=O)Cc2ccc(NC(=O)N3CCSc4ncccc43)cc2)cc1 | 3% | 16µM* | -17% | 16µM*
CC(C)Oc1ccc(C(CC(=O)O)NC(=O)c2cccs2)cc1 (stereo not given) | -7% | 9% | 0% | 1%
O=C(NC1CC(=O)N(c2ccc(F)cc2)C1)c1cc2ccccc2o1 (stereo not given) | 0% | -18% | 0% | -13%
CCOC(=O)c1c[nH]c2c([N+](=O)[O-])cc(OC)cc2c1=O | x | 7.3µM* | x | 16µM*
Cc1ccc(NC(=O)CCS(=O)(=O)c2cccc3nsnc23)c(C)c1 | -6% | 4% | -3% | -5%
Cc1ccc(-c2nc(NCCN(C)C)c3ccccc3n2)cc1 | x | -17% | 0% | u
Cc1ccc(Nc2nc(-c3ccc(F)cc3)cs2)nc1 | x | u | 2% | u
COc1cc(/C=C/C(=O)OCC(=O)c2ccc(OC(F)F)cc2)ccc1O | -1% | u | -3% | 15µM*
CN(C)N=Nc1ccc(/C=C2\C=Cc3ccccc32)cc1 | x | 14µM* | 1% | u
CCc1ccc(-c2cc(C)no2)cc1S(=O)(=O)N1CCN(c2cccc(Cl)c2)CC1 | 0% | 1µM* | -8% | 0.65µM*
SMILES | TDP1 block | DT40 TDP1 CPT | ClpP mod | DT40 TDP1 no CPT
NC(=O)c1cc(S(=O)(=O)N2CCN(c3ccc(F)cc3)CC2)cs1 | 0% | -13% | 1% | -26%
O=c1cc(-c2ccccc2)oc2ccc(Cl)cc12 | x | 1% | -14% | -4%
CCOC(=O)C1(C)CCCCN1C(=O)c1cccs1 (stereo not given) | x | -18% | 1% | -18%
CC(C)(C)NC(=O)C(c1ccc(C(F)(F)F)cc1)n1c(=O)c(-c2cc3ccccc3[nH]2)nc2ccccc21 (stereo not given) | x | u | -5% | u
Cc1ccc(NC(=O)N(Cc2ccc3c(c2)OCO3)Cc2cc3cc4c(cc3[nH]c2=O)OCCO4)cc1 | -1% | 18µM* | u | u
CCN(CC)CCN(Cc1cc2cc3c(cc2[nH]c1=O)OCCO3)C(=O)NC1CCCCC1 | 5% | u | 25µM* | u
COc1cc2ccccc2cc1C(=O)NC(=S)Nc1ccc(C(=O)O)cc1 | 50µM* | -13% | 1% | -4%
CCCCN(CC)C(=O)Cn1c(=O)n(-c2ccc(OCC)cc2)c(=O)c2c3c(sc21)CCCC3 | 2% | u | 0% | -103%
O=C(Nc1nc2cc(Cl)ccc2s1)C1CCCN(S(=O)(=O)c2cccc3cccnc23)C1 (stereo not given) | 7% | 21µM* | -9% | 16µM*
COC(=O)CN1C(=O)CSc2ccc(S(=O)(=O)Nc3cccc(Cl)c3C)cc21 | 3% | -3% | -2% | u
O=C(CN1CCN(c2ccccc2)CC1)NC(=O)NCc1ccco1 | 4% | -15% | 1% | -20%
O=C(c1cc2ccccc2o1)N1CCN(CCOc2ccccc2)CC1 | 11% | u | 0% | u
CN(CC(=O)NCc1ccccc1)S(=O)(=O)c1ccc2[nH]c3c(c2c1)CCCC3 | 5% | u | u | u
Cc1nc(N2CCCCC2)sc1C(=O)c1ccc(SCCO)c([N+](=O)[O-])c1 | 8% | u | x | 18µM*
Cc1ccccc1C=Nc1ccccc1C(N)=O | 4% | 5.2µM* | 28µM* | 4.6µM*
CC[C@]1(O)CC2CN(CCc3c([nH]c4ccccc34)[C@@](C(=O)OC)(c3cc4c(cc3OC)N(C)[C@H]3[C@@](O)(C(=O)OC)[C@H](OC(C)=O)[C@]5(CC)C=CCN6CC[C@]43[C@@H]65)C2)C1 (stereo not given in full) | x | 0.071µM* | 2% | 0.14µM*
COc1cccc(/C=N/NC(=O)C(=O)NCc2ccco2)c1O | 9% | 7.3µM* | 0% | 21µM*
CCCSC1=NC2(CCN(C(=O)NC3CCCCC3)CC2)N=C1c1ccc(OC)cc1 | 2% | 23µM* | 1% | 23µM*
CN(C)CCn1c2ccccc2c2nc3ccc([N+](=O)[O-])cc3cc21 | x | 2.1µM* | x | 2.9µM*
CCOC(=O)c1cocc1C(=O)O | x | -19% | -7% | 2%
Cc1ccc(-c2nc3ccccc3n2C)o1 | 8% | u | 16µM* | u
CCN1CCN(Cc2c(O)ccc3c(=O)c(-c4ccc(OC)c(OC)c4)c(C)oc23)CC1 | -2% | -17% | 28µM* | 0%
CC(C)(C)n1nnnc1C(c1ccccc1)N1CCN(c2ncccc2C(F)(F)F)CC1 (stereo not given) | x | 18µM* | u | 26µM*
COC(=O)c1sc(NC(=O)C2c3ccccc3Oc3ccccc32)c(C(=O)OC)c1C | 0% | u | u | u
COc1ccc(-c2cc(-c3ccc(C)cc3)n[nH]2)c(O)c1 | x | 26µM* | -3% | u
COc1ccc(Cl)cc1NC(=O)CCS(=O)(=O)c1nc(-c2cccs2)cc(C(F)(F)F)n1 | 6% | 4.6µM* | 0% | 3.3µM*
